In PubChem BioAssay (Tox21):
Results filed as inconclusive are left out. Activity calls are given as the source filed them. Unless noted, calls follow the shape of the dose curve; as a rule, active = well fitted curve in the direction sought with a large enough effect in the repeat runs; inconclusive = weak or mixed curves; inactive = no such curve, though single readings can be large; an effect the other way counts as inactive or inconclusive.

Experiments:
[1] = qHTS assay to identify small molecule antagonists of the estrogen receptor alpha (ER-alpha) signaling pathway using the BG1 cell line in the presence of 0.1 nM 17-beta-estradiol - cell viability counter screen (AID 1259241); also: nearly all actives have a fitted effect of over 40% in size; also: potency is read from the fitted curve at half-maximal effect
Outline: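 Cytotoxicity counter-screen: live-cell protease activity measured by fluorescence (30 min reagent step) in the same wells. Cells were VM7Luc4E2 with endogenous ER-alpha and ERE-driven luciferase, treated 22 hr at 37C alongside 0.1 nM 17beta-estradiol final.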

[2] = qHTS assay to identify small molecule antagonists of the androgen receptor (AR) signaling pathway using the MDA cell line in the presence of 0.5 nM R1881 - cell viability counter screen (AID 1259242); also: nearly all actives have a fitted effect of over 45% in size; also: potency is read from the fitted curve at half-maximal effect
Outline: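 MDA-kb2 cells (MMTV-luciferase, AR/GR responsive) were treated with compounds plus 0.5 nM R1881 (final) for 16 hr at 37C, 0% CO2. Viability was then read in the same wells as live-cell protease fluorescence (CellTiter-Fluor, 30 min).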

[3] = biological target: Estrogen receptor (Homo sapiens) (UniProt P03372); experiment: qHTS assay to identify small molecule antagonists of the estrogen receptor alpha (ER-alpha) signaling pathway using the BG1 cell line in the presence of 0.1 nM 17-beta-estradiol (AID 1259244); also: nearly all actives have a fitted effect of over 50% in size; also: potency is read from the fitted curve at half-maximal effect
Sequence of Estrogen receptor (Homo sapiens) (P03372 whole entry, looked up): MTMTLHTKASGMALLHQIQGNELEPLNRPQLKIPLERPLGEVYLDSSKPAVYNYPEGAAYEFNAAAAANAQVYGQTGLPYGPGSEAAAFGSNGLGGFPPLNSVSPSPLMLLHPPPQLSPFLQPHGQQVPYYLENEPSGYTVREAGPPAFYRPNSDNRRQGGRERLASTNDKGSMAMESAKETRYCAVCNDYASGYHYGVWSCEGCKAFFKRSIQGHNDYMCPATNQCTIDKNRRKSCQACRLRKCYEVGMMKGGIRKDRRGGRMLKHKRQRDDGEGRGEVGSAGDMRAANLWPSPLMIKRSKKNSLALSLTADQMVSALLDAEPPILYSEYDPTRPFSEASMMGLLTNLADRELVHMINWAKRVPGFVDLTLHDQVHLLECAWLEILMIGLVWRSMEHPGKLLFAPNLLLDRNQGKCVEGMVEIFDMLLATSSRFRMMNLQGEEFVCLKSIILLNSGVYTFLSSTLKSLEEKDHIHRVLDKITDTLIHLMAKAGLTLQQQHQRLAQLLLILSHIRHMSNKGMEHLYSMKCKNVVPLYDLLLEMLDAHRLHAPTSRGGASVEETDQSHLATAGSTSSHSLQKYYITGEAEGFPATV
Outline: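 VM7Luc4E2 cells (endogenous full-length ER-alpha, 4×ERE-luciferase), kept 5 days in phenol red-free, charcoal-stripped FBS medium; 4,000 cells/well. Compounds added with 0.1 nM (final) 17beta-estradiol, 22 hr at 37C; luminescence read with ONE-Glo after 30 min.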

[4] = qHTS assay to identify small molecule HDAC inhibitors (AID 1259364); also: nearly all actives have a fitted effect of over 45% in size; also: potency is read from the fitted curve at half-maximal effect
Outline: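 Wild-type HCT-116 cells, plated overnight at 37 C, exposed to compounds 2 hr at 37 C; luminogenic HDAC-Glo substrate then added 30 min at room temperature. Luminescence reports relative endogenous class I/II HDAC activity.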

[5] = qHTS assay to identify small molecule HDAC inhibitors - cell viability counter screen (AID 1259365); also: series mostly up to about 92 µM; nearly all actives have a fitted effect of over 50% in size
Outline: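 CellTiter-Glo luminescence (30 min, room temperature) reported viability after a 2 h compound exposure at 37 C. Cells: wild-type HCT-116, 1,500 per well, seeded the night before.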

[6] = qHTS assay to identify small molecule agonists of the sonic hedgehog signaling (Shh) pathway - cell viability counter screen (AID 1259366); also: nearly all actives have a fitted effect of over 50% in size; also: potency is read from the fitted curve at half-maximal effect
Outline: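 Cytotoxicity counter screen: CellTiter-Fluor reagent added after 23 h compound exposure, then 1 h at 37C and fluorescence read. Cells were 3T3 Gli1-Luc, seeded 2,000 per well and dosed 4 h post-plating.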

[7] = qHTS assay to identify small molecule antagonists of the sonic hedgehog signaling (Shh) pathway - cell viability counter screen (AID 1259367); also: nearly all actives have a fitted effect of over 55% in size; also: potency is read from the fitted curve at half-maximal effect
Outline: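 Cells: 3T3 Gli1-Luc, 2,000/well, 4 hr pre-incubation. Compounds in DMSO, then conditioned medium. Incubation 24 hr, 37C, 5% CO2. CellTiter-Fluor at 23 hr, 1 hr, fluorescence.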

[8] = qHTS assay to identify small molecule agonists of the sonic hedgehog signaling (Shh) pathway (AID 1259368; calls by dose curve; also: nearly all actives have a fitted effect of over 15% in size; also: potency is read from the fitted curve at half-maximal effect)
Outline: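 NIH/3T3-derived 3T3Gli1-Luc cells with stably integrated Gli1-driven firefly luciferase, 2,000 cells/well, compounds added after 4 hr. Incubated 24 hr at 37C, 5% CO2; luminescence read after 30 min with luciferase reagent at room temperature.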

[9] = qHTS assay to identify small molecule antagonists of the sonic hedgehog signaling (Shh) pathway (AID 1259369; calls by dose curve; also: nearly all actives have a fitted effect of over 45% in size; also: potency is read from the fitted curve at half-maximal effect)
Outline: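 NIH/3T3-derived Gli1-Luc reporter cells plated 4 h, dosed with compound, then stimulated with conditioned medium for 24 h at 37 C. Firefly luciferase luminescence read after 30 min with detection reagent at room temperature.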

[10] = biological target: Androgen receptor (Homo sapiens) (UniProt P10275); experiment: qHTS assay to identify small molecule antagonists of the androgen receptor (AR) signaling pathway using the MDA cell line in the presence of 0.5 nM R1881 (AID 1259243); also: nearly all actives have a fitted effect of over 50% in size; also: potency is read from the fitted curve at half-maximal effect
Sequence of Androgen receptor (Homo sapiens) (P10275 whole entry, looked up): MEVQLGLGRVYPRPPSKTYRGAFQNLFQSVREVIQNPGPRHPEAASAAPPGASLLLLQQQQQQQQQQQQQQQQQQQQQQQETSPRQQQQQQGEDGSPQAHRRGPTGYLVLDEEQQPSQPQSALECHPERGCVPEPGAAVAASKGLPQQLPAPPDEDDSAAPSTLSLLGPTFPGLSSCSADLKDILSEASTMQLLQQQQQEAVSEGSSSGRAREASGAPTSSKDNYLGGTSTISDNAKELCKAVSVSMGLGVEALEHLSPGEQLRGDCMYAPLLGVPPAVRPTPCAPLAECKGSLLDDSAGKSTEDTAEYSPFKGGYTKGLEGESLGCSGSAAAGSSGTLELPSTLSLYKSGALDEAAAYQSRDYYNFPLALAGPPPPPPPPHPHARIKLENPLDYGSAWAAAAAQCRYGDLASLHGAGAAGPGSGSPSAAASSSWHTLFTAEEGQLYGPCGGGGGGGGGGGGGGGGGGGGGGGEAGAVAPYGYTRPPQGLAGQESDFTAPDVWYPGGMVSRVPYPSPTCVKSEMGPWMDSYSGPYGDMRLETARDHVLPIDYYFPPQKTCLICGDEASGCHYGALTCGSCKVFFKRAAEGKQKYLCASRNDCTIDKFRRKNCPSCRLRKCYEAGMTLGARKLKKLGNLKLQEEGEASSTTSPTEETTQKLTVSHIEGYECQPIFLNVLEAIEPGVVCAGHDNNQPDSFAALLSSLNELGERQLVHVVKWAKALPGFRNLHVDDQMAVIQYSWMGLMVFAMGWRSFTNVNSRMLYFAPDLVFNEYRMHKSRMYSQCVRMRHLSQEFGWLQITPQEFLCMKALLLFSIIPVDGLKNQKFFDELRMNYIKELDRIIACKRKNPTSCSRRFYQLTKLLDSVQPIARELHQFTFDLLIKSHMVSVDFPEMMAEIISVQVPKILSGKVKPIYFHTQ
Outline: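 MDA-kb2 cells (MMTV-luciferase, responsive to AR and GR) at 3,000/well, rested 5 h at 37C, 0% CO2, then given compounds plus 0.5 nM R1881 (final) for 16 hr. Luciferase read with ONE-Glo after 30 min at room temperature.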

Measured: Potency

Oc1ccccc1Br
not listed: [10]
inactive: all other assays above

Cc1ccc(CCl)cc1
not listed: [3]
inactive: all other assays above

CCC(C)c1cc(C(C)(C)C)cc(-n2nc3ccccc3n2)c1O (centres undefined)
not listed: [3]
inactive: all other assays above

FC(Cl)(Cl)Cl
not listed: [3]
inactive: all other assays above

CC(C)CBr
not listed: [3]
inactive: all other assays above

ClC1=C(Cl)[C@]2(Cl)[C@@H]3[C@@H](Cl)[C@H](Cl)C[C@@H]3[C@@]1(Cl)C2(Cl)Cl
not listed: [3]
inactive: all other assays above

ClC1=C(Cl)C2(Cl)C3C(Cl)C=CC3C1(Cl)C2(Cl)Cl (centres undefined)
not listed: [9] | [10]
inactive: all other assays above

ClC1=C(Cl)[C@]2(Cl)[C@H]3[C@H]([C@H]4C=C[C@H]3C4)[C@@]1(Cl)C2(Cl)Cl
not listed: [10]
inactive: all other assays above

C[C@]12CC[C@H]3[C@@H](CCC4=CC(=O)CC[C@@]43C)[C@@H]1CC[C@@H]2O
not listed: [9] | [10]
inactive: all other assays above

Fc1ccc(Oc2ccnc3cc(Cl)cc(Cl)c23)cc1
not listed: [9] | [10]
inactive: all other assays above

C[C@@H]1O[C@@H](O[C@@H]2C=C3CC[C@@H]4[C@H](CC[C@]5(C)[C@@H](c6ccc(=O)oc6)CC[C@]45O)[C@@]3(C)CC2)[C@H](O)[C@H](O)[C@H]1O
active: [9] 16.8 µM
not listed: [3] | [8]
inactive: all other assays above

C[C@]12CC[C@H](O)C[C@H]1CC[C@@H]1[C@@H]2C[C@@H](O)[C@]2(C)[C@@H](C3=CC(=O)OC3)CC[C@]12O
not listed: [3] | [4]
inactive: all other assays above

CCC(C)c1cc([N+](=O)[O-])cc([N+](=O)[O-])c1OC(=O)C=C(C)C (centres undefined)
active: [1] 61.1 µM | [2] 61.1 µM | [10] 54.5 µM | [9] 9.69 µM
inactive: [4] | [5] | [8]

CC(=O)/C=C/c1ccc2c(c1)OCO2
inactive: [1] | [2] | [5] | [8]
active: [10] 68.9 µM | [4] 27.4 µM | [9] 17.3 µM

CCOP(=O)(NC(C)C)Oc1ccc(SC)c(C)c1 (centres undefined)
active: [10] 27.3 µM
inactive: [1] | [2] | [4] | [6] | [8]

O=C(O)COc1nc(Cl)c(Cl)cc1Cl
not listed: [10]
inactive: all other assays above

Oc1ccc(I)cc1
not listed: [9] | [10]
inactive: all other assays above

N#CCc1ccc(Cl)cc1
not listed: [9] | [10]
inactive: all other assays above

CN(C)CCc1c[nH]c2ccc(O)cc12
active: [7] 59.7 µM
not listed: [3] | [6] | [9]
inactive: all other assays above

Cc1ccc(OP(=O)(Oc2ccccc2)Oc2ccccc2)cc1
active: [9] 17.5 µM
not listed: [10]
inactive: all other assays above

CC(C)(C)C(O)C(Oc1ccc(-c2ccccc2)cc1)n1cncn1 (centres undefined)
active: [10] 30.6 µM | [6] 30.6 µM | [7] 24.3 µM | [9] 12.2 µM
not listed: [3]
inactive: all other assays above

ClCCN1CCOCC1
not listed: [10]
inactive: all other assays above

CC(C)(C)OO
not listed: [3]
inactive: all other assays above

COC(=O)N(C(=O)N1COC2(C(=O)OC)Cc3cc(Cl)ccc3C2=N1)c1ccc(OC(F)(F)F)cc1 (centres undefined)
not listed: [9] | [10]
inactive: all other assays above

Clc1ccc(Oc2ccccc2)cc1
not listed: [3]
inactive: all other assays above

CC(C)N1C(=O)N(c2ccccc2)CSC1=NC(C)(C)C
active: [10] 54.5 µM
not listed: [3] | [4] | [9]
inactive: all other assays above

CC(C)C(=O)Cl
not listed: [3]
inactive: all other assays above

Clc1ccc(-c2ccccc2)cc1
not listed: [9] | [10]
inactive: all other assays above

O=[N+]([O-])c1cc(C(F)(F)F)c(Cl)c([N+](=O)[O-])c1Cl
inactive: [4]
active: [1] 61.1 µM | [2] 27.3 µM | [3] 61.1 µM | [6] 13.7 µM | [7] 21.7 µM | [9] 4.86 µM

CC1(c2ccc(Oc3ccccc3)cc2)OC(=O)N(Nc2ccccc2)C1=O (centres undefined)
active: [1] 21.8 µM | [2] 24.5 µM | [3] 8.69 µM
inactive: [4] | [5] | [8]

CC(C)[C@H](C(=O)O[C@H](C#N)c1cccc(Oc2ccccc2)c1)c1ccc(Cl)cc1
not listed: [3] | [9] | [10]
inactive: all other assays above

CCc1nn(C)c(C(=O)NCc2ccc(C(C)(C)C)cc2)c1Cl
inactive: [4] | [5] | [8]
active: [1] 0.77 µM | [2] 0.433 µM | [3] 0.0863 µM | [9] 0.0386 µM

CC(=[OH+])/C=C(/C)[O-].CC(=[OH+])/C=C(\C)[O-].CC(=[OH+])/C=C(\C)[O-].[Fe]
not listed: [4] | [10]
inactive: all other assays above

COP(=O)(OC)SCn1c(=O)oc2cc(Cl)cnc21
not listed: [4] | [10]
inactive: all other assays above

CN(C)C1CSSSC1
not listed: [3] | [9] | [10]
inactive: all other assays above

Nc1ccc(Cl)cc1C(=O)c1ccccc1
not listed: [7] | [9] | [10]
inactive: all other assays above

Cn1[nH]nnc1=S
not listed: [4] | [9] | [10]
inactive: all other assays above

O=c1ssc(Cl)c1Cl
inactive: [1] | [3] | [5] | [8]
active: [2] 54.5 µM | [6] 30.6 µM

CCCCCCCCCCCCCN1CC(C)OC(C)C1 (centres undefined)
not listed: [5] | [10]
inactive: all other assays above

c1ccc2c(c1)[nH]c1cnccc12
not listed: [4] | [9] | [10]
inactive: all other assays above

Cc1cc(C(F)(C(F)(F)F)C(F)(F)F)ccc1NC(=O)c1cccc(I)c1C(=O)NC(C)(C)CS(C)(=O)=O
active: [8] 13.8 µM
not listed: [5] | [9] | [10]
inactive: all other assays above

CCCCCCCCCCBr
not listed: [4] | [9] | [10]
inactive: all other assays above

COC[C@H](C)N(C(=O)CCl)c1c(C)csc1C
not listed: [10]
inactive: all other assays above

ClCc1ccc(Cl)cc1Cl
not listed: [5] | [10]
inactive: all other assays above

CCS(=O)(=O)c1cccnc1S(=O)(=O)NC(=O)Nc1nc(OC)cc(OC)n1
not listed: [3] | [9] | [10]
inactive: all other assays above

Cn1cc(C2=C(c3cn(C4CCN(Cc5ccccn5)CC4)c4ccccc34)C(=O)NC2=O)c2ccccc21
not listed: [3] | [9] | [10]
inactive: all other assays above

COc1ccc(OC)c(CC(C)N)c1 (centres undefined)
not listed: [10]
inactive: all other assays above

CCOC(=O)OC1=C(c2cc(C)ccc2C)C(=O)NC12CCC(OC)CC2 (centres undefined)
active: [9] 17.2 µM
not listed: [10]
inactive: all other assays above

Clc1ccc(C(c2ccccc2Cl)C(Cl)(Cl)Cl)cc1 (centres undefined)
inactive: [1] | [2] | [3] | [7] | [8]

CC(=O)Nc1ccc2c(c1)Cc1ccccc1-2
not listed: [4] | [10]
inactive: all other assays above

CC[C@H](C)[C@H]1O[C@]2(C=C[C@@H]1C)C[C@@H]1C[C@@H](C/C=C(\C)[C@@H](O[C@H]3C[C@H](OC)[C@@H](O[C@H]4C[C@H](OC)[C@@H](O)[C@H](C)O4)[C@H](C)O3)[C@@H](C)/C=C/C=C3\CO[C@@H]4[C@H](O)C(C)=C[C@@H](C(=O)O1)[C@]34O)O2
active: [1] 32.2 µM | [2] 36.1 µM | [3] 22.8 µM | [6] 36.1 µM | [9] 16.1 µM
inactive: [5] | [8]

CC(Cc1ccc(C(C)(C)C)cc1)CN1C[C@@H](C)O[C@@H](C)C1 (some centres undefined)
not listed: [3] | [9] | [10]
inactive: all other assays above

O=C/C(Cl)=C(/Cl)C(=O)O
active: [9] 38.6 µM
not listed: [6] | [7] | [10]
inactive: all other assays above
